Results reported in PubChem BioAssay (Tox21).
Inconclusive results are not listed. The source made the active and inactive calls. Calls follow the shape of the dose curve; as a rule, active = well fitted activation curve with a large enough effect in the repeat runs; inconclusive = weak or mixed curves, or effect the other way; inactive = no such curve, though single readings can be large or run the other way.

assay: qHTS assay to identify small molecule agonists of the retinoic acid receptor (RAR) signaling pathway (AID 1159553); settings: C3RL4 RARE luciferase reporter, agonist, 6 h; series mostly up to 73.3 µM; activation: at the top concentration
Excerpt: National Center for Advancing Translational Sciences [NCATS] NIH Chemical Genomics Center [NCGC] U.S. Environmental Protection Agency [EPA] National Institutes of Environmental Health Sciences [NIEHS] National Toxicology Program [NTP] Assay overview: All-trans Retinoic acid (atRA) is the potent natural metabolite of retinol and plays an important role in normal embryonic development and maintenance of cellular phenotype in adult animals. atRA is the activating ligand for the retinoic acid receptors (RARs) which form heterodimers with retinoid X receptors (RXRs) on the retinoic acid response element (RARE). Through activation of the RAR/RXRs nuclear receptors, atRA regulates the transcription of a large number of protein-coding genes and regulatory RNAs. Intracellular levels of atRA are controlled by the retinol signaling pathway (RSP) that regulates the biosynthesis and catabolism of atRA to maintain physiological levels. Chemicals that interfere with the RSP can cause abnormal intracellular levels of atRA and therefore are potential developmental toxicants. To assess compounds for the potential adverse effect on embryonic development through interfering with retinol signaling, a cell-based RARE luciferase reporter gene assay was used. C3RL4 cell line (OARSA/CFSAN/FDA, Laurel, MD) was used to screen Tox21 10K compound library for identifying activators of the RSP.
Assay Protocol Summary: C3RL4 cells were seeded at 1,000/well in 5 uL of assay medium into white solid 1,536-well tissue culture plates (Greiner Bio-One North America Inc. Monroe, NC) using a Multidrop Combi (Thermo Scientific, Waltham, MA) dispenser. After incubation at 37 C and 5% CO2 for an overnight, 23 nL of compounds dissolved in DMSO, positive control or DMSO only were transferred by a Pintool station (Kalypsys, San Diego, CA). After 6 hr incubation at 37 C and 5% CO2, 5 uL of Amplite Luciferase reagent (AAT Bioquest Inc. Sunnyvale, CA) was added to each assay plate using a Flying Reagent Dispenser (FRD) (Aurora Discovery, San Diego, CA). Luminescence was quantified on a ViewLux plate reader (PerkinElmer, Waltham, MA) after 30 min incubation at room temperature.
% is scaled to controls: 0 for no effect and ±100 for the full control effect; potency is read from the fitted curve at half-maximal effect.

| SMILES | activation | Potency |
| --- | --- | --- |
| CC(C)c1ccc2c(C(C)C)cc(C(C)C)c(S(=O)(=O)O)c2c1 | -0.682% [at 94.8 µM] (inactive) | – |
| Oc1ccc(Cc2ccccc2)cc1 | 6.26% (inactive) | – |
| C1CCC2OC2C1 (stereo not given) | 1.04% [at 94.8 µM] (inactive) | – |
| O=C(CC(=O)c1ccccc1)c1ccccc1 | – | 8.27 µM (active) |
| Cc1cccc(C(C)(C)C)c1O | 8.44% (inactive) | – |
| Cc1ccc(O)c([C@H](CCN(C(C)C)C(C)C)c2ccccc2)c1 | -6.42% (inactive) | – |
| Cc1ncsc1CCO | 1.83% (inactive) | – |
| CCOC(=O)CC(=O)c1cc(F)c(Cl)nc1Cl | -1.2% [at 94.8 µM] (inactive) | – |
| O=C1CCCCCO1 | 0.163% [at 94.8 µM] (inactive) | – |
| CCCCOC(=O)/C=C\C(=O)OCCCC | -1.47% [at 94.8 µM] (inactive) | – |
| CC(C)(C)c1ccc(OCC2CO2)cc1 (stereo not given) | – | 12.4 µM (active) |
| ClC(Cl)(Cl)c1ccc(C(Cl)(Cl)Cl)cc1 | -0.113% (inactive) | – |
| CCN(CCO)CCCC(C)Nc1ccnc2cc(Cl)ccc12 (stereo not given) | 0.716% [at 8.36 µM] (inactive) | – |
| O=[N+]([O-])c1cccc(Cl)c1Cl | -0.0664% (inactive) | – |
| O=C(/C=C/c1ccc(O)c(O)c1)O[C@@H]1C[C@](O)(C(=O)O)C[C@@H](O)[C@H]1O | -1.2% [at 94.8 µM] (inactive) | – |
| OCCC1CCCCN1 (stereo not given) | 0.561% [at 94.8 µM] (inactive) | – |
| CCCCCCCCCCCCCCCBr | -0.405% (inactive) | – |
| CCCCCCCCCO | 0.111% (inactive) | – |
| CCCCC(CC)(CO)CO | -1.72% (inactive) | – |
| O=CNc1ccccc1 | -0.378% [at 94.8 µM] (inactive) | – |

| SMILES | activation | Potency |
| --- | --- | --- |
| O=C(NN1CCCC1)NS(=O)(=O)c1ccc(Cl)cc1 | 1.98% (inactive) | – |
| CCOc1ccc(NC(=O)CC(C)=O)cc1 | 4.99% (inactive) | – |
| CCCC(C)C | 0.271% [at 94.8 µM] (inactive) | – |
| CC(=O)c1c(C)c([N+](=O)[O-])c(C(C)(C)C)c([N+](=O)[O-])c1C | -0.764% (inactive) | – |
| Cc1ccc(C(C)c2ccc(C)c(C)c2)cc1C | -3.53% (inactive) | – |
| CC(C)c1cccc(C(C)C)c1NC(=O)NS(=O)(=O)c1cc(C(C)(C)O)co1 | 0.225% (inactive) | – |
| N#Cc1c(F)cccc1F | 3.47% (inactive) | – |
| CCCCCCCCCC(=O)OCC | 1.62% (inactive) | – |
| CC(C)NCC(O)c1cc(O)cc(O)c1 (stereo not given) | 1.56% (inactive) | – |
| O=[N+]([O-])c1cc[n+]([O-])cc1 | -6.3% (inactive) | – |
| C=Cc1c(C)c2cc3[nH]c(cc4nc(cc5nc(cc1[nH]2)C(C)=C5CCC(=O)O)C(CCC(=O)O)=C4C)c(C)c3C=C | -2.62% (inactive) | – |
| CCOC(=O)C1=C(C)NC(C)=C(C(=O)OC)C1c1cccc([N+](=O)[O-])c1 (stereo not given) | -4.45% (inactive) | – |
| N[C@H]1C(O)O[C@H](CO)[C@H](O)[C@@H]1O (stereo not given in full) | 2.56% (inactive) | – |
| CCN1CCC[C@H]1CNC(=O)c1c(OC)ccc(Br)c1OC | -0.355% (inactive) | – |
| C=CC[N+]1([C@H]2C[C@H]3[C@@H]4CC[C@H]5C[C@H](OC(C)=O)[C@@H](N6CCCCC6)C[C@]5(C)[C@H]4CC[C@]3(C)[C@H]2OC(=O)CC)CCCCC1 | 0.446% (inactive) | – |
| CN(C)CC/C=C1\c2ccccc2COc2ccccc21 | -10% (inactive) | – |
| CNCC[C@@H](Oc1ccccc1C)c1ccccc1 | -7.42% (inactive) | – |
| O=C1[C@H](CC[C@H](O)c2ccc(F)cc2)[C@@H](c2ccc(O)cc2)N1c1ccc(F)cc1 | -5.67% (inactive) | – |
| CC(=O)OCCc1ccccc1 | -0.174% (inactive) | – |
| O=C(O)COC(=O)Cc1ccccc1Nc1c(Cl)cccc1Cl | 0.483% (inactive) | – |
